HPGD inh: inhibitors of human 15-hydroxyprostaglandin dehydrogenase (HPGD); AID 894; 4.3% of 150,000 active; purified HPGD, NADH fluorescence kinetic, PGE2 substrate; P15428; Potency, µM, for the others: at the top dose activity change, negative = inhibition, most hits filed as inhibitors; note: potency is the fitted concentration of half-maximal effect
Target sequence (P15428 whole entry, looked up): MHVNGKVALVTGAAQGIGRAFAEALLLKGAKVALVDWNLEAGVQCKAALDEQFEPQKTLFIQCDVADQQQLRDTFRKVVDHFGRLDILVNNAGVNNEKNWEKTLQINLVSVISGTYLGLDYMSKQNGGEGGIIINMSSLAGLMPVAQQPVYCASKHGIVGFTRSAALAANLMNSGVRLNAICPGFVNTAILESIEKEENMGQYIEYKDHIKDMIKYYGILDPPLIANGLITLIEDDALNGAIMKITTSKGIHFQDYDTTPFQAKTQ
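20 nM HPGD preincubated 15 min at room temperature with compound in 50 mM Tris-HCl pH 8, 0.01% Tween 20. Started with 1 mM NAD+ and 30 uM prostaglandin E2; NADH fluorescence (360/450 nm) read 5 times over 30-s intervals, last minus first.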
12-hLO inh: blocks human 12-lipoxygenase activity; purified 12-hLO, xylenol orange hydroperoxide absorbance; Potency, µM (series often up to 57.1 µM), inactives show at the top dose activity change, negative = inhibition, actives largely listed as inhibitors; 0.12% of 150,000 active; AID 1452; active = well fitted inhibition curve with a large enough effect; inconclusive = small, poorly fitted or top-dose-only effect; note: potency is the fitted concentration of half-maximal effect; nearly all actives have a fitted effect of over 55% in size
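Purified human 12hLO (150 nM), preincubated 15 min with compound, then 40 uM arachidonic acid for 30 min, room temperature, Hepes pH 7.0 with 0.01% Triton X-100. Hydroperoxide detected by ferrous iron/xylenol orange; 573/405 nm absorbance ratio gives reaction progress.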
ALDH1A1 block: blocks purified human ALDH1A1 activity; P00352; Purified ALDH1A1, NADH fluorescence, propionaldehyde substrate; Potency, µM (top dose mostly 75.3 µM), without a hit: at the highest dose activity, negative = inhibition, actives largely listed as inhibitors; 7.3% of 220,000 active;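 note: potency is the fitted concentration of half-maximal effect; plate controls were no enzyme wells and a reference inhibitor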
LMNA splice mod: LMNA splicing modulation. HeLa LMNA splicing GFP/RFP minigene ratio, 48 h. Potency, µM (series often up to 46.1 µM), inactives show top-dose ratio change, negative = inhibition, hits mostly inhibitors. 0.01% of 200,000 active. AID 1487; active = well fitted inhibition curve with a large enough effect in the signal ratio, with a control signal flat, not every such curve was filed as active; inconclusive = small, poorly fitted or top-dose-only effect, or effect the other way, or a change in a side signal; the % refers to the signal ratio; note: potency is the fitted concentration of half-maximal effect
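Read-out is the ratio of GFP to DsRed2 object intensity, acquired by 488 nm laser-scanning cytometry on HeLa lamin A-EGFP minigene reporter cells. Compound incubation 48 hrs at 37 °C in Opti-MEM with 2% FBS; DMSO 0.5% final.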
PNC assembly inh: blocks assembly of the perinucleolar compartment. PC3M PTB-GFP, PNC prevalence imaging, 16 h; hits give low values. 3.1% of 140,000 active. activity change (PNC), negative = inhibition, % at 10 µM. AID 2417;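 active = readout at or below -70, meaning at least 70% loss of cells showing the perinucleolar compartment, a nuclear body marking cancer cells; inconclusive = readout between -30 and a set limit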;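 note: plate controls were DMSO wells for no effect and camptothecin positive control wells for full effect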
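Compounds are pinned in duplicate onto adhered PC3M cells stably expressing GFP-tagged PTB and incubated 16 h at 37 C. Cells are then fixed, nuclei stained with Hoechst, and PNC-positive cells counted.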
Active calls of the source: *; [ ] = another dose, or the depositor's remark. The list is not random: actives were taken first. Their share in the collection is about 10%. Unless noted, calls come from the whole dose curve; as a rule, active = well fitted inhibition curve with a large enough effect (not every such curve was filed as active); inconclusive = small, poorly fitted or top-dose-only effect, or another doubt; inactive = no such curve, though single readings can be large or run the other way. Unless noted, % is set by controls: 0 for no effect and ±100 for the full control effect.

Screening CCOC(=O)C1(C)/C(=N/Nc2cccc(Cl)c2)C(=O)C(=O)N1c1ccccc1 (stereo unspecified) returned HPGD inh 32µM*, 12-hLO inh 3.2µM*, ALDH1A1 block inconclusive, LMNA splice mod inconclusive and PNC assembly inh 21.
CCC(=O)Nc1ccc(C(=O)c2ccccc2)cc1 was read as HPGD inh 14µM*, 12-hLO inh -3%, ALDH1A1 block inconclusive, LMNA splice mod -6% and PNC assembly inh -17.
O=C(C1CCC1)N1CCN(Cc2ccccc2)CC1 was read as HPGD inh -6%, 12-hLO inh -2%, ALDH1A1 block -2%, LMNA splice mod 8% and PNC assembly inh 9.
For COc1ccc(NC(=O)C2CCCO2)cc1Cl (stereo unspecified) the results were HPGD inh 16µM*, 12-hLO inh 2%, ALDH1A1 block inconclusive, LMNA splice mod 2% and PNC assembly inh 18.
`COc1c(O)ccc(/C=C(\C#N)c2nc3ccccc3[nH]2)c1[N+](=O)[O-]` gave HPGD inh 28µM*, 12-hLO inh 3%, ALDH1A1 block -1%, LMNA splice mod -15% and PNC assembly inh inconclusive.
O=C(NC(=S)Nc1ccccc1N1CCCC1)c1ccc(-c2cccc([N+](=O)[O-])c2)o1 was read as HPGD inh 25µM*, 12-hLO inh inconclusive, ALDH1A1 block 22µM*, LMNA splice mod inconclusive and PNC assembly inh 1.
For OCC1(Cc2ccccc2)CCCN(Cc2c[nH]c3ccccc23)C1 (stereo unspecified) the results were ALDH1A1 block 2% and LMNA splice mod -9%[46 µM].
C[N+](C)(C)CC[N+]1(C)Cc2c(Cl)c(Cl)c(Cl)c(Cl)c2C1 was read as HPGD inh -3%, 12-hLO inh -7% and ALDH1A1 block -9%.
`CSc1cccc(NS(=O)(=O)c2cn(C)c(C)n2)c1` gave LMNA splice mod 3%[46 µM].
For O=C(Cn1c(=O)n(Cc2ccco2)c(=O)c2c3c(sc21)CCCC3)Nc1ccccc1 the results were HPGD inh -11%, 12-hLO inh -3%, ALDH1A1 block inconclusive, LMNA splice mod 5% and PNC assembly inh 9.
Screening Nc1nc(SCC(=O)c2cc3ccccc3o2)n[nH]1 returned ALDH1A1 block 4%.
For COC(=O)c1cc(OC)c(OC)cc1NC(=S)Nc1cc(Cl)ccc1OC the results were 12-hLO inh -1%, ALDH1A1 block -1%, LMNA splice mod -24% and PNC assembly inh inconclusive.
Screening C=CCn1c(SCc2cc([N+](=O)[O-])cc3c2OCOC3)nc2cc(C(=O)O)ccc2c1=O returned ALDH1A1 block 10µM*.
CCOc1ccc(-c2[nH]nc3c2C(c2ccc(O)cc2)C(C#N)=C(N)O3)cc1 (stereo unspecified) was read as HPGD inh -29%, 12-hLO inh inconclusive, ALDH1A1 block 18µM*, LMNA splice mod 12% and PNC assembly inh inconclusive.
For O=C(COC(=O)/C=C/c1cccs1)NC(=O)Cc1ccccc1 the results were ALDH1A1 block inconclusive and LMNA splice mod 2%[46 µM].
For CC(=O)OCC(=O)[C@@]12OC3(CCCC3)OC1CC1C3CCC4=CC(=O)C=C[C@@]4(C)[C@]3(F)C(O)C[C@]12C (stereo partly specified) the results were HPGD inh -7%, 12-hLO inh -2%, ALDH1A1 block -3% and LMNA splice mod inconclusive.
Cc1ccc(/C=[N+](\[O-])c2ccc(N(C)C)cc2)c2nsnc12 was read as ALDH1A1 block 1.1µM* and LMNA splice mod inconclusive.
`CN(C)c1ccc(NC(N)=S)cc1` gave HPGD inh -8%, 12-hLO inh -7%, ALDH1A1 block 12µM*, LMNA splice mod -8% and PNC assembly inh inconclusive.
`Cc1ccc(S(=O)(=O)N[C@@H]2COC(=O)C/C=C\[C@H](C)COC(=O)N[C@@H](C)C(=O)C/C=C\[C@H]2C)cc1` gave ALDH1A1 block -15%[13.5 µM].
Screening CCC1=C(OC(=O)N(CC)CC)N2C(=O)OC(=NCCOC)[C@]2(C)[C@H]2C1=CC[C@H]1C(=O)NC(=O)[C@H]12 returned HPGD inh -5%, 12-hLO inh -3% and ALDH1A1 block -8%.
For C[C@H](N)c1nnc(SCC(=O)c2ccc(Cl)cc2)o1 the results were HPGD inh -14%, 12-hLO inh -1%, ALDH1A1 block 20µM*, LMNA splice mod -9% and PNC assembly inh -16.
For COc1ccc(NC(=S)NC(=O)c2ccc(Br)o2)cc1 the results were ALDH1A1 block 11µM*.
For Cc1ccc(-c2noc(C3CCCN(S(=O)(=O)c4ccc(S(=O)(=O)N(C)C)cc4)C3)n2)o1 (stereo unspecified) the results were HPGD inh -12%, 12-hLO inh 4%, ALDH1A1 block 25µM*, LMNA splice mod 5% and PNC assembly inh 58.
For Cc1ccc(-c2nc(N)sc2CC(=O)OCC(=O)NCC2CCCO2)cc1 (stereo unspecified) the results were HPGD inh 32µM*, 12-hLO inh -4%, ALDH1A1 block inconclusive, LMNA splice mod 10% and PNC assembly inh 28.
`N#Cc1c(NC(=O)CSc2nc(-c3ccco3)cc(C(F)(F)F)n2)sc2c1CCCC2` gave HPGD inh inconclusive, 12-hLO inh 1%, ALDH1A1 block inconclusive, LMNA splice mod -15% and PNC assembly inh -84*.
`CCOc1ccc(NC(=O)c2ccccc2CO)cc1` gave HPGD inh -6%, 12-hLO inh -2%, ALDH1A1 block 7%, LMNA splice mod 4% and PNC assembly inh 9.
Screening COC(=O)c1ccc(O)c(Sc2cc(C(=O)OC)ccc2O)c1 returned HPGD inh 4µM*, 12-hLO inh inconclusive, ALDH1A1 block 13µM*, LMNA splice mod inconclusive and PNC assembly inh 41.
O=C(Oc1ccc2c(-c3ccccc3)cc(=O)oc2c1)C1CCCCC1 was read as HPGD inh inconclusive, 12-hLO inh 2%, ALDH1A1 block 2.2µM*, LMNA splice mod 4% and PNC assembly inh 74.
CCCC(=O)NCCc1c2n(c3ccc(OC)cc13)Cc1ccccc1-2 was read as HPGD inh inconclusive, 12-hLO inh 7%, ALDH1A1 block inconclusive and LMNA splice mod -3%.
For NS(=O)(=O)c1ccc(N=C2C(=O)Nc3ccccc32)cc1 the results were HPGD inh -6%, 12-hLO inh 0%[11.4 µM], ALDH1A1 block -14%[13.5 µM] and LMNA splice mod 9%[46 µM].
For Clc1ccccc1C(Nc1cnccn1)Nc1cnccn1 the results were HPGD inh inconclusive, 12-hLO inh -2%[11.4 µM] and ALDH1A1 block -12%[13.5 µM].
Screening CCc1cc2c(=O)n(Cc3ccccc3)c(SC3CCOC3=O)nc2s1 (stereo unspecified) returned ALDH1A1 block 2.8µM*.
NC(=O)Cn1c(=O)n(Cc2ccco2)c(=O)c2c3c(sc21)CCCCC3 was read as HPGD inh -18%, 12-hLO inh -11%, ALDH1A1 block 11µM*, LMNA splice mod 1% and PNC assembly inh -20.
`COc1cc2c(cc1OC)C(c1ccccc1)N(C(=O)CCl)CC2` (stereo unspecified) gave HPGD inh -11%, 12-hLO inh 1%, ALDH1A1 block inconclusive, LMNA splice mod inconclusive and PNC assembly inh 62.
Screening NC1=NC(=O)/C(=C\c2ccc(O)c([N+](=O)[O-])c2)S1 returned ALDH1A1 block -16%.
COc1ccc(N2C(=O)CC(N3CCN(S(=O)(=O)c4c(F)cccc4F)CC3)C2=O)cc1OC (stereo unspecified) was read as HPGD inh -17%, 12-hLO inh 0%, ALDH1A1 block 14µM*, LMNA splice mod 12% and PNC assembly inh 41.
For O=C(O)CCC(=O)N1CCc2cc(S(=O)(=O)NC3CCCC3)ccc21 the results were HPGD inh 13µM*, 12-hLO inh -4%, ALDH1A1 block 8%, LMNA splice mod 4% and PNC assembly inh -4.
`C/C(=N\NC(=S)NC(C)C)c1cccc([N+](=O)[O-])c1` gave HPGD inh -11%, 12-hLO inh -27%, ALDH1A1 block -2%, LMNA splice mod inconclusive and PNC assembly inh -13.
Screening COc1ccc(OCC(=O)Nc2nc3ccc(NC(C)=O)cc3s2)cc1 returned ALDH1A1 block 8% and LMNA splice mod inconclusive.
